Test results from PubChem BioAssay (EPA / NIEHS).
Active and inactive are the calls of the source. How the source made its calls: active means hit-call score of the fitted dose curve at least 0.9, where 1 is the maximum; inactive means score below 0.9.

Assays:
Details in all cases: mRNA level, 48 h; actives raise or lower the signal
[1] = read-out: Cytochrome P450 (CYP1A2), CYP1A2 (gene 1544); assay: LTEA_HepaRG_CYP1A2: Life Technologies and Expression Analysis (LTEA) Assay for Cytochrome P450 (CYP1A2) using HepaRG (AID 2283479)
Procedure, shortened: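 Assesses CYP1A2 mRNA in human HepaRG liver cells after 48 h chemical exposure at up to 100 uM. Values come from qRT-PCR with bidirectional curve fitting relative to DMSO.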

[2] = read-out: cysteine-aspartic acid protease (CASP8), CASP8 (gene 841); assay: LTEA_HepaRG_CASP8: Life Technologies and Expression Analysis (LTEA) Assay for cysteine-aspartic acid protease (CASP8) using HepaRG (AID 2283480)
Procedure, shortened: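 qRT-PCR readout of CASP8 mRNA, normalized to three housekeeping genes, after 48 h chemical exposure of HepaRG cells; 8-point half-log series, top 100 uM, 0.5% DMSO vehicle. Bidirectional curve fitting against DMSO baseline.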

[3] = read-out: Cytochrome P450 (CYP2B6), CYP2B6 (gene 1555); assay: LTEA_HepaRG_CYP2B6: Life Technologies and Expression Analysis (LTEA) Assay for Cytochrome P450 (CYP2B6) using HepaRG (AID 2283481)
Procedure, shortened: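 Using 48 h treatment of HepaRG cells in serum-free induction medium, concentrations spanned half-log steps from 100 uM in 0.5% DMSO vehicle. CYP2B6 mRNA induction or loss is scored by qRT-PCR against DMSO.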

[4] = read-out: CYP2C8 (gene 1558); assay: LTEA_HepaRG_CYP2C8: Life Technologies and Expression Analysis (LTEA) Assay for CYP2C8 using HepaRG (AID 2283483)
Procedure, shortened: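 HepaRG (human liver line), 48 h chemical exposure, 8-pt half-log series from 100 uM, 0.5% DMSO vehicle. Readout: CYP2C8 transcript by qRT-PCR, housekeeping-normalized. Bidirectional fit vs DMSO baseline.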

[5] = read-out: CYP2C9 (gene 1559); assay: LTEA_HepaRG_CYP2C9: Life Technologies and Expression Analysis (LTEA) Assay for CYP2C9 using HepaRG (AID 2283484)
Procedure, shortened: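 HepaRG, 48 h dosing, 8-pt half-log series, top 100 uM, 0.5% DMSO vehicle. Read-out: CYP2C9 transcript by TaqMan qRT-PCR, housekeeping-normalized (ACTB/GAPDH/POLR2A). Gain or loss fitted vs DMSO baseline.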

[6] = read-out: CYP4A11 (gene 1579); assay: LTEA_HepaRG_CYP4A11: Life Technologies and Expression Analysis (LTEA) Assay for CYP4A11 using HepaRG (AID 2283486)
Procedure, shortened: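 Readout is CYP4A11 mRNA induction or suppression (qRT-PCR, ACTB/GAPDH/POLR2A normalization) in human HepaRG cells after 48 h chemical treatment, concentrations to 100 uM in 0.5% DMSO, fitted bidirectionally against vehicle.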

[7] = read-out: Cytochrome P450 3A4 (Homo sapiens) (UniProt P08684); assay: LTEA_HepaRG_CYP3A4: Life Technologies and Expression Analysis (LTEA) Assay for CYP3A4 using HepaRG (AID 2283487)
Procedure, shortened: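 In a human hepatic line (HepaRG), duplicate wells were treated 48 h with up to 100 uM chemical in half-log dilutions. Endpoint: CYP3A4 mRNA induction or loss relative to 0.5% DMSO vehicle, by qRT-PCR.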

[8] = read-out: Early growth response protein 1 (EGR1) transcription factor, EGR1 (gene 1958); assay: LTEA_HepaRG_EGR1: Life Technologies and Expression Analysis (LTEA) Assay for Early growth response protein 1 (EGR1) transcription factor using HepaRG (AID 2283490)
Procedure, shortened: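 HepaRG, 48 h exposure, 8-pt half-log series from 100 uM, 0.5% DMSO vehicle; EGR1 transcript by TaqMan qRT-PCR (Fluidigm array), housekeeping-normalized; bidirectional fit relative to DMSO baseline.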

[9] = read-out: Ezrin (EZR), EZR (gene 7430); assay: LTEA_HepaRG_EZR: Life Technologies and Expression Analysis (LTEA) Assay for Ezrin (EZR) using HepaRG (AID 2283491)
Procedure, shortened: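 Gain or loss of EZR mRNA is scored relative to 0.5% DMSO in human HepaRG cultures treated 48 h with test chemicals in duplicate, eight half-log concentrations from 100 uM.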

[10] = read-out: CYP3A5 (gene 1577); assay: LTEA_HepaRG_CYP3A5: Life Technologies and Expression Analysis (LTEA) Assay for CYP3A5 using HepaRG (AID 2283493)
Procedure, shortened: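 qRT-PCR read-out: CYP3A5 transcript in HepaRG lysates, housekeeping-normalized (ACTB/GAPDH/POLR2A), fitted bidirectionally against 0.5% DMSO baseline. Exposure 48 h, eight half-log concentrations up to 100 uM, duplicates.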

[11] = read-out: Fatty Acid-Binding Protein 1 (FABP1), FABP1 (gene 2168); assay: LTEA_HepaRG_FABP1: Life Technologies and Expression Analysis (LTEA) Assay for Fatty Acid-Binding Protein 1 (FABP1) using HepaRG (AID 2283494)
Procedure, shortened: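 qRT-PCR readout of FABP1 transcript (normalized to three housekeeping genes) after 48 h chemical exposure of HepaRG cells; eight concentrations, half-log steps, max 100 uM, 0.5% DMSO vehicle; gain or loss fitted relative to DMSO baseline.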

[12] = read-out: Cytochrome P450 4A22 (Homo sapiens) (UniProt Q5TCH4); assay: LTEA_HepaRG_CYP4A22: Life Technologies and Expression Analysis (LTEA) Assay for Cytochrome P450 4A22 (CYP4A22) using HepaRG (AID 2283495)
Procedure, shortened: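 Cryopreserved HepaRG cells, plated and cultured 48 h, then switched to serum-free induction medium and treated 48 h (duplicates, up to 100 uM, half-log steps, 0.5% DMSO). Expression change of CYP4A22 was fitted bidirectionally against vehicle.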

[13] = read-out: Cytochrome P450 7A1 (Homo sapiens) (UniProt P22680); assay: LTEA_HepaRG_CYP7A1: Life Technologies and Expression Analysis (LTEA) Assay for Cytochrome P450 7A1 (CYP7A1) using HepaRG (AID 2283496)
Procedure, shortened: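 Using 0.5% DMSO as vehicle and baseline, chemicals were tested in duplicate over an 8-point range from 100 uM on HepaRG cells for 48 h; qRT-PCR signals were normalised to ACTB, GAPDH and POLR2A.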

[14] = read-out: Glutathione S-Transferase (GSTA2), GSTA2 (gene 2939); assay: LTEA_HepaRG_GSTA2: Life Technologies and Expression Analysis (LTEA) Assay for Glutathione S-Transferase (GSTA2) using HepaRG (AID 2283497)
Procedure, shortened: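 qRT-PCR readout of GSTA2 transcript, normalized to three housekeeping genes, fitted bidirectionally against 0.5% DMSO baseline. Differentiated HepaRG cells received compound for 48 h at 8 concentrations (top 100 uM, half-log steps).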

[15] = read-out: Cytochrome P450 2C19 (Homo sapiens) (UniProt P33261); assay: LTEA_HepaRG_CYP2C19: Life Technologies and Expression Analysis (LTEA) Assay for CYP2C19 using HepaRG (AID 2283482)
Procedure, shortened: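 Human HepaRG liver cells received test chemicals for 48 h (highest 100 uM, half-log dilutions in 0.5% DMSO). CYP2C19 mRNA induction or loss is read by multiplexed qRT-PCR and fitted in both directions versus vehicle.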

[16] = read-out: DNA damage-inducible transcript 3 (DDIT3), DDIT3 (gene 1649); assay: LTEA_HepaRG_DDIT3: Life Technologies and Expression Analysis (LTEA) Assay for DNA damage-inducible transcript 3 (DDIT3) using HepaRG (AID 2283488)
Procedure, shortened: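 qRT-PCR readout (Fluidigm TaqMan), housekeeping-normalized to ACTB, GAPDH, POLR2A. HepaRG cells, 48 h exposure, 8-point half-log series from 100 uM in 0.5% DMSO, duplicates. Gain or loss of signal fitted against DMSO baseline.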

[17] = read-out: Cytochrome P450 3A7 (Homo sapiens) (UniProt P24462); assay: LTEA_HepaRG_CYP3A7: Life Technologies and Expression Analysis (LTEA) Assay for CYP3A7 using HepaRG (AID 2283492)
Procedure, shortened: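 Cells were thawed, plated, cultured 48 h, then treated for a further 48 h with chemicals (eight-point half-log series from 100 uM, 0.5% DMSO). RNA was isolated and CYP3A7 expression quantified by qRT-PCR normalised to ACTB, GAPDH and POLR2A.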

[18] = read-out: Pro-epidermal growth factor (Homo sapiens) (UniProt P01133); assay: LTEA_HepaRG_EGF: Life Technologies and Expression Analysis (LTEA) Assay for Epidermal growth factor (EGF) using HepaRG (AID 2283489)
Procedure, shortened: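 EGF expression changes in human HepaRG cells are scored by bidirectional fitting relative to 0.5% DMSO controls. Chemicals are tested at eight half-log concentrations up to 100 uM for 48 h in serum-free induction medium.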

[19] = read-out: CYP2E1 (gene 1571); assay: LTEA_HepaRG_CYP2E1: Life Technologies and Expression Analysis (LTEA) Assay for CYP2E1 using HepaRG (AID 2283485)
Procedure, shortened: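 CYP2E1 transcript was measured by TaqMan qRT-PCR in human HepaRG cultures after 48 h chemical exposure (top 100 uM, half-log steps, 0.5% DMSO vehicle). Housekeeping-gene normalization; gain or loss fitted relative to DMSO baseline.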

Measured: AC50

Cytochrome P450 3A7 (Homo sapiens), sequence (P24462 whole entry, looked up): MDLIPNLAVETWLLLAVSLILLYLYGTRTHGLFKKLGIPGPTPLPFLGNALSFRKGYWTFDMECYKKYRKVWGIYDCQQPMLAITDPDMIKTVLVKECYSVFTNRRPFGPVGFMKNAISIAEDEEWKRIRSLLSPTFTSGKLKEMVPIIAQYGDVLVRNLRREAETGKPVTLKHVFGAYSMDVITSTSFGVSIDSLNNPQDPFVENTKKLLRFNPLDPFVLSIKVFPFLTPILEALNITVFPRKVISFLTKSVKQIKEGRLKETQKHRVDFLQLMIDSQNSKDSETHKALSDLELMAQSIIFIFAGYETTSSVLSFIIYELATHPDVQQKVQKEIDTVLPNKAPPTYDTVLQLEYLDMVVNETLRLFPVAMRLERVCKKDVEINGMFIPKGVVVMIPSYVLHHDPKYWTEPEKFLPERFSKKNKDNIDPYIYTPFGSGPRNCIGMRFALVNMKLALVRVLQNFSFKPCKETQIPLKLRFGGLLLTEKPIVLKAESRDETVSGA
Cytochrome P450 2C19 (Homo sapiens), sequence (P33261 whole entry, looked up): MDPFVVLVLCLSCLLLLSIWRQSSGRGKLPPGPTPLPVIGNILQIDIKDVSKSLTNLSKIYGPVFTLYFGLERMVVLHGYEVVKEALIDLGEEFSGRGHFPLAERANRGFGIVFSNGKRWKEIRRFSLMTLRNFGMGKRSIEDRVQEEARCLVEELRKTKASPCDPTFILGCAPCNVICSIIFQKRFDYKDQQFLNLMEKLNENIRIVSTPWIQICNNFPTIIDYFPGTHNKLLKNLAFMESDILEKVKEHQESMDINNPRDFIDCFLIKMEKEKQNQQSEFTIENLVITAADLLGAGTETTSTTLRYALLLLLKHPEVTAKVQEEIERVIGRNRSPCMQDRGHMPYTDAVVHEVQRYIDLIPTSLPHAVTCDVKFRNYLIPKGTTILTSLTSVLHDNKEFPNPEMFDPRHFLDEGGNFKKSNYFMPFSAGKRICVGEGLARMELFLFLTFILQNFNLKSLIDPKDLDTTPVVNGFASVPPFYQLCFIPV
Cytochrome P450 3A4 (Homo sapiens), sequence (P08684 whole entry, looked up): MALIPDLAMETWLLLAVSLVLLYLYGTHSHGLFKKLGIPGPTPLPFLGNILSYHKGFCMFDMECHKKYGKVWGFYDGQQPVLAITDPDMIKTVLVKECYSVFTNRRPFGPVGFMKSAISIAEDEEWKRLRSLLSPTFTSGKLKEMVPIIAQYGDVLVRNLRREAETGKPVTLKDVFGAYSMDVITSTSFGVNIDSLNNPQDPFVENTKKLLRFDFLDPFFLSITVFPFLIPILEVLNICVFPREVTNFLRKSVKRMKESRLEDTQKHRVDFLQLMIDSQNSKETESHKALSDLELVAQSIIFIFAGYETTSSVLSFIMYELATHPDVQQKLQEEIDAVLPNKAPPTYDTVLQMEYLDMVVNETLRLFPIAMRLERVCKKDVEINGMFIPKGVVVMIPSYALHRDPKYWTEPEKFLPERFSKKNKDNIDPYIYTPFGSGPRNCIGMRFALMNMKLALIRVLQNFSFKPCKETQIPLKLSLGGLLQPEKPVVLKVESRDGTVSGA

Nc1ccc(S(=O)(=O)c2ccc(N)cc2)cc1
active: [3] 32.4 µM
not listed: [15] | [16] | [17] | [18] | [19]
inactive: all other assays above

Cc1ccc(C)c(O)c1C
active: [1] 50 µM
not listed: [14] | [18] | [19]
inactive: all other assays above

CN1CCN(Cc2cc(-c3ccc4[nH]c(=O)oc4c3)co2)[C@@H](c2ccc(F)cc2)C1
active: [1] 65.7 µM | [3] 86.7 µM | [5] 88 µM | [17] 11.5 µM | [12] 50 µM | [14] 12.2 µM
not listed: [6] | [16] | [19]
inactive: all other assays above

COc1ccc2c(c1)c(CC(=O)O)c(C)n2C(=O)c1ccc(Cl)cc1
not listed: [12] | [14] | [16] | [19]
inactive: all other assays above

CC(C)(C)c1cc(O)c(C(C)(C)C)cc1O
inactive: [18] | [9]
active: [2] 81.1 µM | [8] 50 µM | [11] 94.3 µM

Cc1c(C(=O)O)c(O)cc2c1C(=O)c1c(O)c([C@@H]3O[C@H](CO)[C@@H](O)[C@H](O)[C@H]3O)c(O)c(O)c1C2=O
not listed: [14] | [16] | [18] | [19]
inactive: all other assays above

CN1CCCC1=O
active: [1] 31.5 µM
not listed: [5] | [6] | [12] | [17] | [18]
inactive: all other assays above

C[C@]12C=CC(=O)C=C1CC[C@@H]1[C@@H]2C(=O)C[C@@]2(C)[C@H]1CC[C@]2(O)C(=O)CO
inactive: [2] | [18] | [8] | [9] | [11]

CC(C)c1ccc(C(=O)N=C(N)N)cc1S(C)(=O)=O
inactive: [5] | [9] | [10] | [11] | [13] | [14]
active: [1] 0.452 µM | [2] 0.409 µM | [3] 0.464 µM | [15] 13.1 µM | [4] 0.578 µM | [6] 0.297 µM | [7] 9.24 µM | [16] 0.545 µM | [8] 0.337 µM | [17] 0.74 µM | [12] 8.37 µM

CCCCCCCCCCCC(=O)OC
active: [1] 66.9 µM
not listed: [6] | [16] | [18] | [19]
inactive: all other assays above

CCCCCCCCCCO
not listed: [6] | [14] | [18] | [19]
inactive: all other assays above

Oc1ccc2c(c1)OC[C@@H](N1CCC(O)(c3ccc(F)cc3)CC1)[C@H]2O
not listed: [12] | [14] | [18] | [19]
inactive: all other assays above

Cc1cccc(Nc2cc(Cl)nc(SCC(=O)O)n2)c1C
active: [3] 65.4 µM | [15] 50 µM | [4] 50 µM | [19] 22.3 µM | [11] 16.7 µM | [12] 16.7 µM | [13] 19.5 µM
not listed: [6] | [7] | [17]
inactive: all other assays above

Nc1nc(N)c2nc(CNc3ccc(C(=O)N[C@@H](CCC(=O)O)C(=O)O)cc3)cnc2n1
active: [1] 0.0998 µM | [8] 0.102 µM | [10] 0.0852 µM | [13] 0.162 µM | [14] 0.12 µM
not listed: [12] | [19]
inactive: all other assays above

COC(=O)c1ccc(O)cc1
not listed: [14] | [16] | [17] | [19]
inactive: all other assays above
